# Laboratory results taken from PubChem BioAssay (NCATS).
# Inconclusive results are not listed. A number with no mark means an inactive call. The source made the active and inactive calls. Calls follow the shape of the dose curve; as a rule, active = well fitted cell-killing curve with a large enough effect; inconclusive = small, poorly fitted or top-dose-only effect, or effect the other way; inactive = flat fitted curve, though single readings scatter.
# Assay: qHTS of pediatric cancer cell lines to identify multiple opportunities for drug repurposing: Confirmatory screen for Rh18 cells (AID 1347125); also: nearly all actives have a fitted effect of over 55% in size
# Settings: Rh18 rhabdomyosarcoma cells, viability; series mostly up to 45.9 µM; activity change, negative = cytotoxic: at the top concentration
# Excerpt: Drug repurposing or repositioning has been offered as a strategy for drug development in oncology programs. This approach has special potential for childhood cancers and other rare or orphan diseases, where the expected return on new drug development has been a disincentive to pharmaceuticals.
# In this project we exploit the poly-pharmacology of drugs to discover new indications via phenotypic screening of a panel of 19 well-characterized cell lines derived from solid tumors seen in children and adolescents. The goal is to identify approved drugs with previously unrecognized anticancer properties that has the potential to reveal new mechanisms and biological processes involved in carcinogenesis or drug resistance. We employed a titration-based paradigm (quantitative high-throughput screening or qHTS), where all compounds were tested at multiple concentrations for their effect on cell viability. Concentration-response curves (CRCs) were derived directly from the primary screen, and both potency and efficacy values were used to identify compounds with robust bioactivity profiles. We screened the NIH Chemical Genomics Center (NCGC) Pharmaceutical Collection (NPC) and Mechanism Interrogation Plate (MIPE) small molecule collections of approved and investigational compounds against these cell lines; and measured metabolically active cells after 48 hours of compound treatment as a proxy for cell viability.
# Assay Submitter: Nathalia J. Martinez, National Center for Advancing Translational Sciences, National Institutes of Health, Rockville, MD, USA; email: natalia.martinez@nih.gov
# [1] Shen, M et al. Quantitative high-throughput phenotypic screening of pediatric cancer cell lines identifies multiple opportunities for drug repurposing. Oncotarget 2017 Dec 19;9(4):4758-4772. PMID 29435139.
# The cells were obtained from University of North Carolina (UNC), Pediatric Preclinical Testing Program (PPT), and Coriell Institute (CI).
# qHTS cell viability assay:
# Cells were assayed in growth media at a density of 500-1,000 cells/well. Five microliters of cells were dispensed into 1,536-well, white, solid-bottom, TC-treated plates (Greiner Bio One) using a multidrop dispenser and incubated at 37 degrees C, 5% CO2, under a humidified atmosphere for 5 hours. Twenty-three nanoliters of compounds and controls (neutral control DMSO or positive control bortezomib at final concentration of 2.3 µM) were subsequently transferred by Kalypsys pintool. For primary screens, the MIPE collection was tested at 11-point dilutions (final concentrations range from 0.78 nM to 46 µM) and the NPC collection at 8-point dilutions (final concentrations range from 0.59 nM to 46 µM). Compounds tested in follow-up screens were assayed at 11-point dilutions. Cells were incubated for 48 hours, followed by addition of 3 µL of CellTiter-Glo (Promega). After a 15 min incubation at room temperature, samples were analyzed for luminescence intensity using a ViewLux High-throughput CCD imager equipped with clear filters.
# % is scaled to controls: 0 for no effect and ±100 for the full control effect; potency is read from the fitted curve at half-maximal effect.
Compound,"activity change, negative = cytotoxic [%]",Potency
CCc1ccc(C2CCNCC2)cc1,-24.9,–
Cc1ccc([N+](=O)[O-])[c]2c1[O][Hg]2,–,5.22 µM (active)
COC(=O)C1=CCCN(C)C1,14.4,–
CN1[C@@H]2CC[C@H]1CC(OC(=O)c1cc(Cl)cc(Cl)c1)C2 (some centres not stated),-15.7,–
COc1ccc2c(C(=O)c3ccc(Cl)cc3)c(C)n(CC(=O)O)c2c1,2.6,–
CC1Sc2c(C(=O)O)c(=O)c3cc(F)c(N4CCNCC4)cc3n21 (configuration not stated),13.3,–
CCCCCCCCC(=O)NCc1ccc(O)c(OC)c1,-2.01,–
CC[n+]1c(-c2ccccc2)c2cc(N)ccc2c2ccc(N)cc21,–,4.14 µM (active)
CCCCCCCCCCCC[N+](C)(C)CCOc1ccccc1,–,20.8 µM (active)
ClC1=C(Cl)C2(Cl)C(CBr)CC1(Cl)C2(Cl)Cl (configuration not stated),-7.07,–
CN(C)C(=S)SSC(=S)N(C)C,–,0.585 µM (active)
C[C@@H]1O[C@@H](O[C@@H]2C=C3CC[C@@H]4[C@H](CC[C@]5(C)[C@@H](c6ccc(=O)oc6)CC[C@]45O)[C@@]3(C)CC2)[C@H](O)[C@H](O)[C@H]1O,–,6.57 µM (active)
